Consider 3 molecules from PubChem BioAssay AID1159580 (chemical genetic matrix, 2015).

The test is described as follows: chemical genetic growth profiling, strain panel (AID 1159580).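 Note: tested at 20 µM; growth read once vehicle control cultures reached saturation at 30 °C; 1 = growth at the plate median or of vehicle wells; lower values mean less growth of the strain.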 The note with it: growth OD.
Where [1] appears, read: S. cerevisiae deletion strains, locus YAL013W, strain DEP1, active compounds read low.
[2] abbreviates: S. cerevisiae deletion strains, locus YBR229C, strain ROT2, active compounds read low.
The mark [3] stands for this setting: S. cerevisiae deletion strains, locus YDL101C, strain DUN1, active compounds read low.
Where [4] appears, read: S. cerevisiae deletion strains, locus YDR150W, strain NUM1, active compounds read low.
Where [5] appears, read: S. cerevisiae deletion strains, locus YEL061C, strain CIN8, active compounds read low.
The mark [6] stands for this setting: S. cerevisiae deletion strains, locus YGR078C, strain PAC10, active compounds read low.
The mark [7] stands for this setting: S. cerevisiae deletion strains, locus YHR030C, strain SLT2, active compounds read low.
Where [8] appears, read: S. cerevisiae deletion strains, locus YHR087W, strain rtc3, active compounds read low.
Where [9] appears, read: S. cerevisiae deletion strains, locus YJL187C, strain SWE1, active compounds read low.
The mark [10] stands for this setting: S. cerevisiae deletion strains, locus YJR043C, strain POL32, active compounds read low.
[11] abbreviates: S. cerevisiae deletion strains, locus YJR075W, strain HOC1, active compounds read low.
Setting [12] is: S. cerevisiae deletion strains, locus YLR039C, strain RIC1, active compounds read low.
[13] abbreviates: S. cerevisiae deletion strains, locus YLR058C, strain SHM2 (second series), active compounds read low.
[14] abbreviates: S. cerevisiae deletion strains, locus YLR085C, strain ARP6, active compounds read low.
The mark [15] stands for this setting: S. cerevisiae deletion strains, locus YLR262C, strain YPT6, active compounds read low.
Where [16] appears, read: S. cerevisiae deletion strains, locus YML094W, strain GIM5, active compounds read low.
[17] abbreviates: S. cerevisiae deletion strains, locus YMR219W, strain ESC1, active compounds read low.
[18] abbreviates: S. cerevisiae deletion strains, locus YMR263W, strain SAP30, active compounds read low.
[19] abbreviates: S. cerevisiae deletion strains, locus YNL153C, strain GIM3, active compounds read low.
Setting [20] is: S. cerevisiae deletion strains, locus YNL298W, strain CLA4 (second series), active compounds read low.
Setting [21] is: S. cerevisiae deletion strains, locus YNL322C, strain KRE1, active compounds read low.
Where [22] appears, read: S. cerevisiae deletion strains, locus YNR030W, strain Alg12, active compounds read low.
Where [23] appears, read: S. cerevisiae deletion strains, locus YPL055C, strain LGE1, active compounds read low.
The mark [24] stands for this setting: S. cerevisiae deletion strains, locus YPL241C, strain CIN2, active compounds read low.
Setting [25] is: S. cerevisiae deletion strains, locus YPR135W, strain CTF4, active compounds read low.

SMILES strings stand for the structures. About 2,000 (36%) of roughly 5,500 compounds were called active. Another 18% or so got no clear call; they are omitted. Some of the results follow. Values without a mark were called inactive. Cut-off read from the data, not from the text of the source: active = normalized growth mostly below about 0.91 (no sharp cut-off); inconclusive = no clear call, values can overlap the other calls; inactive = mostly above about 0.92.

As to `O=C1CCCc2c1nc(-c1ccccc1)n2O`, the normalized growth runs as follows: under setting [1], 1; under setting [2], 1; under setting [3], 1.03; under setting [4], 0.966; under setting [5], 1.05; under setting [6], 1. Moreover, the normalized growth under setting [7] was 1.05; the normalized growth under setting [8] is 0.999; the normalized growth under setting [9] is 1.02; the normalized growth under setting [10] is 0.995; the normalized growth under setting [11] is 1.01; the normalized growth (S. cerevisiae deletion strains, locus YKL190W, strain CNB1, active compounds read low) was 1. For the same molecule, the normalized growth was 1.04 under setting [12]; 1.03 under setting [13]; 0.998 under setting [14]; 1.06 under setting [15]; 1.01 under setting [16]; 1.01 under setting [17]. The normalized growth under setting [18] is 0.999; the normalized growth under setting [19] is 1.03; the normalized growth under setting [20] was 0.993; the normalized growth under setting [21] was 1.01; the normalized growth under setting [22] was 1.01; the normalized growth (S. cerevisiae deletion strains, locus YOL006C, strain TOP1, active compounds read low) was 0.999. Further, the normalized growth by setting is: under setting [23], 0.905; under setting [24], 1.02; under setting [25], 1.

With `O=C1CCCc2c1c1ccccc1n2Cc1ccccc1`, the normalized growth is 0.99 under setting [1]; 0.978 under setting [2]; 0.974 under setting [3]; 0.989 (S. cerevisiae deletion strains, locus YDL134C, strain PPH21, active compounds read low); 0.893 under setting [4]; 0.961 under setting [5]. The normalized growth by setting is: under setting [6], 0.972; under setting [7], 0.712; under setting [8], 0.965; under setting [9], 0.992; under setting [10], 0.996; under setting [11], 0.98. For the same molecule, the normalized growth by setting is: under setting [12], 0.753 (active); under setting [13], 0.997; under setting [14], 0.889; under setting [15], 0.75 (active); under setting [16], 0.91; under setting [17], 0.975. Further, the normalized growth under setting [18] is 0.94; the normalized growth (S. cerevisiae deletion strains, locus YMR307W, strain GAS1, active compounds read low) was 0.973; the normalized growth under setting [19] is 0.98; the normalized growth under setting [20] was 0.95; the normalized growth under setting [21] is 0.974; the normalized growth under setting [22] is 0.951. Also, the normalized growth runs as follows: under setting [23], 0.933; under setting [24], 0.987; under setting [25], 0.839; (S. cerevisiae strains, strain wild type, active compounds read low) 0.974.

Regarding `CN1CCc2ccccc2Cc2[nH]c3ccccc3c2CC1`, the normalized growth is, setting by setting: under setting [1], 1.01; (S. cerevisiae deletion strains, locus YAL040C, strain CLN3, active compounds read low) 1.04; (S. cerevisiae deletion strains, locus YCL061C, strain MRC1 (second series), active compounds read low) 1.01; under setting [4], 1.01; (S. cerevisiae deletion strains, locus YDR363W, strain ESC2, active compounds read low) 0.97; (S. cerevisiae deletion strains, locus YER002W, strain NOP16, active compounds read low) 0.996. The normalized growth runs as follows: under setting [6], 0.994; (S. cerevisiae deletion strains, locus YNL128W, strain TEP1, active compounds read low) 1.01; under setting [19], 1.03; (S. cerevisiae deletion strains, locus YNL175C, strain NOP13, active compounds read low) 1.01; (S. cerevisiae deletion strains, locus YNL197C, strain WHI3, active compounds read low) 1.01; (S. cerevisiae deletion strains, locus YNL224C, strain SQS1, active compounds read low) 0.996. The normalized growth is, setting by setting: under setting [21], 1.02; (S. cerevisiae deletion strains, locus YOR083W, strain WHI5 (second series), active compounds read low) 0.998; under setting [23], 1.01; under setting [24], 1.01.
